# This is part of a sample that, as a whole, favours compounds with a hit. Of some 83,000 tested, about 20% had one in any assay.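 Results are percent growth after 48 hours of single-concentration exposure. 100 means growth as in untreated cells, lower positive values show inhibition; negative values down to -100 show cell death.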 Unmarked numbers belong to inactive results. The source made the active and inactive calls. The calls were made as follows: active = growth percent below 10; inactive = the rest.
# Test system: SN12C renal
# Test: NCI-60 one-dose screen, 48 h (100 = growth as untreated, 0 = no growth, -100 = all killed)
# Settings: 10 µM unless noted
row,SMILES,growth
1,CCCCCCCCCCCCCCCCCC1=NCCN1CCNC(C)=O,104%
2,Clc1ccc(N/N=C(/c2ccccc2)c2ccccn2)nc1,47.3%
3,COc1ccc(-n2nnnc2-c2cn[nH]c2C(F)(F)F)cc1,104%
4,COc1cc2ncnc(-n3ncc4cc(NC(=O)Nc5ccc(Cl)c(Cl)c5)ccc43)c2cc1OC,3.99% (active)
5,CCOC(=O)c1c(C)oc2ncnc(Nc3ccc(C(=O)NCCc4ccccc4)cc3)c12,99.4%
6,CC(=O)/C(=C/c1ccc(-c2ccccc2)cc1)C(=O)c1ccccc1,92.7%
7,N=C(N)c1ccc(-c2ccc(-c3ccc(F)cc3)s2)cc1,-71.2% (active)
8,NC(=O)CC(NC(=O)COc1ccc(Cl)cc1Cl)C(=O)O (stereo unspecified),101%
9,Cc1nc(NC(=O)NC2CCCCC2)sc1C(=O)NN,106%
10,CCOC(=O)C1=C(C(F)(F)F)NC(=S)NC1CN1C(=O)c2ccccc2C1=O (stereo unspecified),105%
11,NC(=O)c1c(Nc2ccccc2)nn2cc(-c3nc4ccccc4s3)c(N)nc12,95.5%
12,O=C(/C=C/c1ccc(Br)cc1)c1ccccc1,91.6%
13,Cc1c(O)c(N=Nc2ccc(C(=O)O)c(O)c2)c2ccccc2c1O,96.3%
14,COc1ccc2c(c1)/C(=C/c1c(-c3cc(OC)c(OC)c(OC)c3)nc3sccn13)C(=O)N2,105%
15,CCOC(=O)c1cc(C(=O)c2ccc(Br)cc2)n2cc(C)cc(C)c12,101%
16,COc1cccc(Cn2cc3c(c2)-c2oncc2CC3)c1,34.5%

# — PubChem BioAssay (NCI)
